# Assay results reported in ChEMBL document CHEMBL4808148, “HDAC6 screening dataset using tau-based substrate in an enzymatic assay yields selective inhibitors and activators” (2021).
# Out of some 5,600 compounds screened, about 150 (2.7%) showed an effect of 50% or more. What follows is part of a selection rich in strong results, with near analogues and random picks from the rest.
# Tests used:
# [1] = biological target: T1, Protein deacetylase HDAC6 (Homo sapiens) (UniProt Q9UBN7); details: at 10 µM
# T1 sequence (whole entry): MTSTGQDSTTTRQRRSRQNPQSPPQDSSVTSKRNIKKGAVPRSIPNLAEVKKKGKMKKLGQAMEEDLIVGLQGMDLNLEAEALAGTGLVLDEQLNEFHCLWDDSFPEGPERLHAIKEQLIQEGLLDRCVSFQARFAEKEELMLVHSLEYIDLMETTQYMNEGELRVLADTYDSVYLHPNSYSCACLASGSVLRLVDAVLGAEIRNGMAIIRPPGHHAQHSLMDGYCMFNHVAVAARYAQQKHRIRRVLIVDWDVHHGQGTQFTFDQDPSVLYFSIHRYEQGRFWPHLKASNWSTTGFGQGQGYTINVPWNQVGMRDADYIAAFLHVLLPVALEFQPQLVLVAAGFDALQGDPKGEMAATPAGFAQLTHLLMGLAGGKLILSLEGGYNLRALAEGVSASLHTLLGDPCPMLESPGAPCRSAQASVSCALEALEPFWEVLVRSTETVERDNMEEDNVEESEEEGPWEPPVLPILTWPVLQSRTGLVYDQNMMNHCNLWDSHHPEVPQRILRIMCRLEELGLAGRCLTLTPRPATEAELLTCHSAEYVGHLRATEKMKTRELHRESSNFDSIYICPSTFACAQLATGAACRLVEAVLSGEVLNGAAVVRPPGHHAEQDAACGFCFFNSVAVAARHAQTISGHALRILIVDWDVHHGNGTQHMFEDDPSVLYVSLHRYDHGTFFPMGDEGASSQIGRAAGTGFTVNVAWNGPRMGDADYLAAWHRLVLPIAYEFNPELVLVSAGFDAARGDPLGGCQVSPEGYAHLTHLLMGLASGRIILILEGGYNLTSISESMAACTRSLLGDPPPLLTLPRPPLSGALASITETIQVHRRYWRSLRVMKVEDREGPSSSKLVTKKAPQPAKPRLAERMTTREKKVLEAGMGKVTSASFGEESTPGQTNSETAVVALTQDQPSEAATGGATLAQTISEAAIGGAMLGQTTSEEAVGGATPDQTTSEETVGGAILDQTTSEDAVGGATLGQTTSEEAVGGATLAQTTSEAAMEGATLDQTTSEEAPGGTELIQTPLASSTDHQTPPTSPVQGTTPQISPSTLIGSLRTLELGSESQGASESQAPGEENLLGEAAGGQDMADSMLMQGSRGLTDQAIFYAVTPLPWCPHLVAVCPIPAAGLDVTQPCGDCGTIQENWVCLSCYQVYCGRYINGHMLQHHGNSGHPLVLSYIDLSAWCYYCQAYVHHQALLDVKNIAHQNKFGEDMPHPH
# [2] = biological target: Protein deacetylase HDAC6 (Homo sapiens) (UniProt Q9UBN7); details: at 10 µM; remark: listed apart in the source
Compound,inhibition [1] [%],inhibition [2] [%]
FC(F)(F)c1ccc(Nc2ncnc3cc(-c4ncccc4C(F)(F)F)ccc23)cc1,6.46,
Cc1ccc(S(=O)(=O)Nc2nc3ccccc3nc2Nc2ccc3nsnc3c2)cc1,1.65,
Cc1cc(C)cc(NC(=O)Nc2ccc(OS(N)(=O)=O)cc2)c1,76.1,
O=S1(=O)N[C@H]2CCCN2c2ccccc21,-6.18,
CC(=O)Nc1ccc(CC(=O)O)cc1,-5.64,
O=C(O)c1cc(=O)c2ccccc2o1,10.2,
c1ccc(-c2ccc(CNc3nc(-c4ccccn4)nnc3-c3ccccc3)cc2)cc1,6.43,
O=C(CCCCCN1C(=O)c2cccc3cccc(c23)C1=O)NO,98.7,
CC(C)(CC(=O)N1CCCC1)NCC(=O)N1C[C@@H](F)C[C@H]1C#N,1.6,
O=C(O)[C@H]1O[C@H](Oc2cc3oc(-c4ccccc4)cc(=O)c3c(O)c2O)[C@H](O)[C@@H](O)[C@@H]1O,-2.69,
O=C1COc2nccc(-c3ccccc3F)c2CN1Cc1cc(C(F)(F)F)cc(C(F)(F)F)c1,-5.84,
CCOC(=O)c1ccc(OC(=O)CCCCCNC(=N)N)cc1,22.4,
C/N=c1/nc(-c2ccccc2)n(-c2ccccc2)s1,69.9,
Cc1cccc(/C=C/c2ccccc2)n1,98.2,
COc1cc2nc(N3CCN(C(=O)C4COc5ccccc5O4)CC3)nc(N)c2cc1OC (centres undefined),-3.15,
COC(=O)[C@H](CC(C)C)NC(=O)c1ccc(NC[C@@H](N)CS)cc1-c1cccc2ccccc12,3.13,
O=C(O)CC/C=C\C[C@@H]1CO[C@H](c2ccccc2Cl)O[C@@H]1c1ccccc1O,11.4,
CC(=O)NC[C@H]1CN(c2ccc(-c3ccc(CNCc4cnn[nH]4)cc3)c(F)c2)C(=O)O1,0.09,
CCCCCCCCCCCCCCCC[n+]1ccn(Cc2ccccc2)c1C,-2.57,
O=C(/C=C/c1ccc(O)c2c1[C@@H](C(=O)O[C@H](Cc1ccc(O)c(O)c1)C(=O)O)[C@H](c1ccc(O)c(O)c1)O2)O[C@H](Cc1ccc(O)c(O)c1)C(=O)O,3.93,
O=c1ccc2c(OCCCCOc3ccccc3)c3ccoc3cc2o1,-4.23,
O=C1COc2c(CCNCCN(C(=O)CCNCCc3ccc(Cl)c(Cl)c3)C3CCCCC3)ccc(O)c2N1,3.6,
O=C(O)c1cc(N2N=C(C(F)(F)F)/C(=C/c3ccc(-c4ccccc4)o3)C2=O)ccc1Cl,-1.26,
C#Cc1cccc(Nc2ncnc3cc(OC)c(OCCCCCCC(=O)NO)cc23)c1,94.6,
CCCC[C@]1(CC)CS(=O)(=O)c2cc(CNC(CC(=O)O)CC(=O)O)c(OC)cc2[C@@H](c2ccccc2)N1,0.63,

Compound,inhibition [1] [%],inhibition [2] [%]
Cc1nc(C#Cc2ccnc(Cl)c2)c(C)n1-c1ccc(F)cc1,-3.13,
COc1ccc(COc2ccc(Cc3cnc(N)nc3N)cc2OC)cc1,58.8,
O=C(Nc1ccc(Cl)cc1)Nc1cccc(-c2cccc(N3CCCC3)n2)c1,-4.23,
O=C(O)COc1cccc(CN(Cc2ccc(-n3cccn3)cc2)S(=O)(=O)c2cccnc2)c1,0.4,
CSc1ccc([C@H]2CN3CCC[C@H]3c3ccccc32)cc1 (racemic),-1.09,
COc1ccccc1C(=O)Nc1cccc(NC(=O)c2cccc(C)c2)c1,8.47,
NS(=O)(=O)C#Cc1ccccc1,-5.38,
Cc1cc(=O)oc2cc(O)ccc12,-0.81,
CC(C)(C)c1cc(C(=O)/C(C#N)=N/Nc2cccc(Cl)c2)no1,7.67,
O=C(O)c1cc([N+](=O)[O-])ccc1NCCCc1ccccc1,52.3,
O=c1cc(N2CCN(c3cccc(C(F)(F)F)c3)CC2)[nH]c(=O)n1C1CCCCC1,-1.42,
CN(C)CC(O)Cn1c2ccc(Br)cc2c2cc(Br)ccc21 (centres undefined),-0.45,
"BIS(MALTOLATO)OXOVANADIUM(IV), CHEMBL286447",,1.5
COC(=O)Nc1nc2cc(C(=O)c3ccccc3)ccc2[nH]1,6.52,
CC(C)(C)C(O)/C=C/c1ccc2c(c1)OCO2 (centres undefined),8.28,
CNC(=O)c1cc2c(cn1)[nH]c1ccccc12,15.7,
Nc1cc2c3ccccc3ccc2c2ccccc12,23.6,
CCc1nn(CCO)c(CC)c1Oc1cc(C#N)cc(C#N)c1,-5.93,
N[C@@H](CCC(=O)O)C(=O)O,-3.62,
CCCn1c(=O)c2[nH]c(-c3cnn(Cc4cccc(C(F)(F)F)c4)c3)nc2n(CC)c1=O,2.86,
O=C(O)CCCCCCCC(=O)O,0.37,
COc1cccc(-c2cc(=O)c3ccccc3o2)c1N,90,
O=C(/C=C/c1ccc(O)c(O)c1)c1ccc(O)cc1O,99.2,
O=C(O)Cc1cc2ccccc2nc1C(=O)O,6.45,
N[C@@H](C(=O)O)c1ccc(O)c(C(=O)O)c1,-2.24,

Compound,inhibition [1] [%],inhibition [2] [%]
CC(C)Oc1ccc(Cc2ccc(NC3=NCCN3)cc2)cc1,18.9,
O=C(O)c1cc(-c2ccccc2)nc2ccccc12,-1.66,
COc1c(C)cnc(Cn2cc(C#CCC(C)(C)O)c3c(Cl)nc(N)nc32)c1C,0.42,
O=C(c1ccc(/C=C/c2n[nH]c3ccccc23)cc1)N1CCNCC1,98,
CCn1c(=O)c(-c2ccc(Cl)cc2Cl)cc2cnc(Nc3ccc(N4CCNCC4)c(F)c3)nc21,-3.08,
O=C(O)c1ccccc1,3.92,
O=C(c1ccc2nccnc2c1)N1CCCCC1,-1.26,
Clc1cccc(/C=N/C=N/c2cccc(Cl)c2)c1,1.42,
Cn1cc(-c2ccc(S(=O)(=O)n3ccc(/C=C/C(=O)Nc4ccccc4N)c3)cc2)cn1,9.5,
O=c1c(O)c(-c2ccc(O)cc2O)oc2cc(O)cc(O)c12,2.84,
CCOC(=O)N1c2ccc(C(F)(F)F)cc2[C@@H](N(Cc2cc(C(F)(F)F)cc(C(F)(F)F)c2)C(=O)OC)C[C@H]1CC,-1.4,
COC(=O)c1ccc(O)cc1,11.4,
O=C(/C=C/c1ccc2c(c1)OCO2)N1CCCCC1,67.8,
COc1ccc(Cc2cnc(N)nc2N)cc1OC,-3.93,
Nc1ccc(-c2nc3ccc(-c4nc5ccc(N)cc5[nH]4)cc3[nH]2)cc1,0.97,
COc1cccc(OC)c1-c1cc(C(=O)NC2(C(=O)O)C3CC4CC(C3)CC2C4)nn1-c1ccnc2cc(Cl)ccc12 (centres undefined),0.43,
O=C(NO)c1ccc2[nH]c(=O)c(CCCc3ccccc3)nc2c1,97.8,
C/C(=N\c1ccccc1N)c1c(C)cc(=O)n(O)c1O,2.45,
CC(C)(N)c1cc(C(=O)N[C@@H]2CCc3ccc(Oc4ccnc5c4CCC(=O)N5)cc3C2)cc(C(F)(F)F)c1,-1.36,
"FLUPENTIXOL, CHEMBL6066864",,14.4
N=C(N)NC(=N)Nc1cccc(Cl)c1,-4.52,
O=C(Nc1ccc(O)cc1)c1ccccc1O,44.6,
O=C(O)c1ccc2nc(-c3cc(Cl)cc(Cl)c3)oc2c1,99.2,
CN[C@H](CC(C)C)C(=O)N[C@H]1C(=O)N[C@@H](CC(N)=O)C(=O)N[C@H]2C(=O)N[C@H]3C(=O)N[C@H](C(=O)N[C@H](C(=O)O)c4cc(O)cc(O)c4-c4cc3ccc4O)[C@H](O[C@H]3C[C@](C)(N)[C@@H](O)[C@H](C)O3)c3ccc(c(Cl)c3)Oc3cc2cc(c3O[C@@H]2O[C@H](CO)[C@@H](O)[C@H](O)[C@H]2O[C@H]2C[C@](C)(NCc3ccc(-c4ccc(Cl)cc4)cc3)[C@@H](O)[C@H](C)O2)Oc2ccc(cc2Cl)[C@H]1O,0.32,
"SPIRAMYCIN, CHEMBL6195749",,-1.63

Compound,inhibition [1] [%],inhibition [2] [%]
Cn1c(-c2ccccc2)nnc1S(C)(=O)=O,-7.28,
CC(C)Oc1ccc2c(=O)c(-c3ccccc3)coc2c1,-8.43,
FC(F)(F)c1cccc(-c2noc(-c3cc(-c4ccccc4)c(C(F)(F)F)s3)n2)c1,-4.64,
O=C(Cc1ccc(-c2ccccc2)cc1)Nc1ccccn1,44.2,
O=C(CC(c1ccccc1)c1ccccc1)N1CCN(C(c2ccccc2)c2ccccc2)CC1,-2.23,
Cn1cc(C2=C(c3cn(CCCSC(=N)N)c4ccccc34)C(=O)NC2=O)c2ccccc21,-0.14,
Cc1ccc(C(=O)Cn2c3c(sc2=N)CCCC3)cc1,85.8,
O=C(NO)c1ccc(O)c(O)c1,56.3,
COc1cccc(/C=N/C=N/c2cccc(OC)c2)c1,89.1,
COc1ccc(CNC(=O)c2sc3nc(C)cc(C)c3c2N)cc1,13.2,
CCNC(=O)/C=C/c1cccc(Br)c1,11.1,
Oc1cc(O)cc(O)c1,2.03,
NS(=O)(=O)c1ccc(NC(=O)Nc2ccc(F)cc2)cc1,0.46,
O=C1Nc2c(ccc(Cl)c2Cl)/C1=N\O,1.23,
OC[C@H]1O[C@@H](c2ccc(F)c(Cc3cc4ccccc4s3)c2)[C@H](O)[C@@H](O)[C@@H]1O,-2.47,
C[C@H](N)C(=O)O,-3.75,
CN(C)C(=O)COC(=O)Cc1ccc(OC(=O)c2ccc(NC(=N)N)cc2)cc1,96.5,
COCCOc1ccc(N2CCN(CCn3ncc4c3nc(N)n3nc(-c5ccco5)nc43)CC2)cc1,4.38,
CC(C)(C)C1CCc2c(sc(NC(=O)c3ccco3)c2C(=O)O)C1 (centres undefined),-1.94,
O=C1N=C(NCc2cccs2)S/C1=C\c1ccc2ncccc2c1,13.2,
CN1CC(=O)N=C1NC(=O)Nc1cccc(Cl)c1,90.4,
CC(C)c1ccc2oc3nc(N)c(C(=O)O)cc3c(=O)c2c1,99.5,
CC(C)[C@H](C(=O)Nc1ccc(C(=O)NO)cc1)c1ccccc1,98,
N#C/C(=C\c1cn(-c2ccccc2)c2ccccc12)C(=O)O,-2.69,
